According to PubChem BioAssay (NCATS):
Results filed as inconclusive are left out. The source made the active and inactive calls. Calls come from the whole dose curve; as a rule, active = well fitted curve in the direction sought with a large enough effect; inconclusive = small, poorly fitted or top-dose-only effect, or another doubt; inactive = no such curve, though single readings can be large; an effect the other way counts as inactive or inconclusive.

Columns and labels:
[1] = 10-beta competent E. coli microbial cell viability qHTS against the NCATS CANVASS Library (AID 1347376); conditions: E. coli 10-beta viability, BacTiter-Glo ATP luminescence, overnight; series mostly up to 46.1 µM
How it was run: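 Bacterial suspension diluted to 0.2 OD was dosed with compounds, 11-point series, then held overnight at 37C. BacTiter-Glo reagent was added, and after 20 min at room temperature ATP-dependent luminescence was measured.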

[2] = DH5-alpha competent E. coli microbial cell viability qHTS against the NCATS CANVASS Library (AID 1347377); conditions: BacTiter-Glo ATP luminescence, overnight; at 46.1 µM (top of the series)
How it was run: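 Bacteria were dispensed at 0.2 OD, then compounds were pin-transferred. Plates were incubated overnight at 37C, after which BacTiter-Glo was added and luminescence measured 20 min later.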

[3] = qHTS for H2AX Agonists against the NCATS CANVASS Library (AID 1347378); conditions: CHO-K1 H2AX phosphorylation, HTRF TR-FRET, 3 h; series mostly up to 76.9 µM
How it was run: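 Phospho-H2AX (S139) in CHO-K1 lysates measured by HTRF, reported as 665/615 nm emission ratio after 24 hr antibody incubation at room temperature. Cells were first treated with a compound series for 3 hr at 37C (0.76% DMSO final).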

[4] = qHTS for Inflammasome Signaling Inhibitors: IL-1-beta AlphaLISA screen against the NCATS CANVASS Library (AID 1347379); conditions: THP-1 LPS/ATP, IL-1B AlphaLISA secretion, 16 h; at 57.5 µM (top of the series);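 note: human THP-1 cells primed with LPS then triggered with ATP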
How it was run: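 Secreted IL-1B from human THP-1 cells quantified by AlphaLISA 16 hr after compound addition (final up to 57.5 uM). A 1 hr compound pretreatment preceded inflammasome activation with 250 ng/mL LPS plus 1.25 mM ATP (final).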

[5] = qHTS for Antimalaria activity screened against the NCATS CANVASS Library (AID 1347380);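 note: Plasmodium falciparum strain Dd2 asexual parasites grown in red blood cells; nearly all actives have a fitted effect of over 40% in size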; conditions: P. falciparum Dd2 growth, SYBR Green fluorescence, 72 h; series mostly up to 28.7 µM
How it was run: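 Compounds are titrated over 11 concentrations onto Dd2 parasite cultures (0.3% parasitemia, 2.5% hematocrit). Growth over 72 h at 37C in low oxygen is measured as SYBR Green DNA fluorescence after lysis.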

[6] = Inflammasome Signaling qHTS Counterscreen: IL-1-beta AlphaLISA counterscreen against the NCATS CANVASS Library (AID 1347381); conditions: Purified IL-1beta AlphaLISA signal interference counterscreen; series mostly up to 57.5 µM;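 note: cell-free check with purified IL-1β in medium and no THP-1 cells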
How it was run: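 Purified IL-1-beta (4 pg/well) + compound, 11-pt conc. series; acceptor beads 6 ug/mL + biotin-Ab 0.6 nM final, 1 h RT; SA-donor 24 ug/ml final, 30 min dark RT; read ex 680/em 615.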

[7] = Cytotoxicity qHTS for assessment of Hepg2 cells membrane integrity screened against the NCATS CANVASS Library (AID 1347387); conditions: HepG2 LDH release (CytoTox-ONE) fluorescence, 5 h; series mostly up to 46.1 µM
How it was run: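 Cells were seeded at 2000 per well and left overnight to attach. Compounds were pin-transferred to give 0.59 nM - 46 uM in an 11-point series and incubated 5 hr at 37C. CytoTox-ONE reagent was added and, after 10 min at room temperature, fluorescence (ex 560, em 590 nm) was read.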

[8] = qHTS for Activators of p53 Stress Response Pathway screened against the NCATS CANVASS Library (AID 1347388); conditions: p53RE-bla HCT-116, beta-lactamase reporter, 16 h; series mostly up to 46.1 µM
How it was run: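 p53RE-bla HCT-116 cells (4000/well) were plated 5 h at 37C, exposed to compounds for 16 h at 37C over an 11-point concentration series, then loaded with CCF4 for 2 h at room temperature; 460/530 nm emission ratio read.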

[9] = qHTS assay for small molecule disruptors of mitochondrial membrane potential screened against the NCATS CANVASS Library (AID 1347389); conditions: HepG2 mitochondrial membrane potential, m-MPI red/green ratio, 1.5 h; series mostly up to 46.1 µM; note: nearly all actives have a fitted effect of over 60% in size
How it was run: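 Mitochondrial depolarization in HepG2 cells is scored as a falling aggregate-to-monomer fluorescence ratio after 1 hr compound exposure and 30 min staining with Mito-MPS dye at 37C, each compound tested as an 11-point titration.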

[10] = Secretion counterscreen for inhibitors of the SERCaMP assay screened against the NCATS CANVASS Library (AID 1347390); conditions: SH-SY5Y constitutive GLuc secretion, luminescence, 20 h; series mostly up to 76.6 µM;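 note: light from luciferase secreted into medium read as a measure of general secretion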
How it was run: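 Counterscreen for secretory-pathway interference: after 4 h attachment, SH-SY5Y-GLuc cells were exposed 20 hours to compounds (final 0.001 - 77 uM), then coelenterazine added and GLuc luminescence recorded; Brefeldin A served as control.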

[11] = qHTS for activators of Nrf2/ARE signaling pathway screened against the NCATS CANVASS Library (AID 1347391); conditions: ARE-bla HepG2, beta-lactamase reporter, 16 h; series mostly up to 46.1 µM; note: nearly all actives have a fitted effect of over 60% in size
How it was run: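 Beta-lactamase reporter signal, read as 460 and 530 nm emission under 405 nm excitation after 2 h CCF4 loading, reflected ARE activation in HepG2 cells treated 16 h with an 11-point series.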

[12] = qHTS for activators of dead-cell proteases activity screened against the NCATS CANVASS Library (AID 1347392); conditions: HepG2 cytotoxicity, dead-cell protease luminescence, 5 h; series mostly up to 46.1 µM;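 note: luminescence from protease leaking out of membrane-damaged cells cleaving impermeant substrate; rising signal means more cytotoxicity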
How it was run: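 Cytotoxicity in HepG2 cells was assessed by released protease cleaving AAF-aminoluciferin, with luminescence as signal. Exposure lasted 5 h at 37C across an 11-point series.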

[13] = qHTS for inhibitors of ER calcium dysfunction: SERCaMP assay screened against the NCATS CANVASS Library (AID 1347393); conditions: SH-SY5Y GLuc-SERCaMP (Gaussia luciferase released on ER calcium loss) secretion, thapsigargin, luminescence; series mostly up to 76.6 µM;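 note: lower secreted reporter signal means inhibitor of ER calcium depletion; nearly all actives have a fitted effect of over 40% in size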
How it was run: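 qHTS in SH-SY5Y reporter cells: 16 h compound pretreatment, 4 h thapsigargin, then secreted Gaussia luciferase measured by luminescence.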

[14] = Vero-766 cells viability qHTS against the NCATS CANVASS Library: Counterscreen for Zika virus inhibition assay (AID 1347394); conditions: Vero 766 viability, CellTiter-Glo luminescence, 72 h; series mostly up to 46.1 µM; note: nearly all actives have a fitted effect of over 60% in size
How it was run: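 CellTiter Glo luminescence measured cytotoxicity after 72 h at 37C in uninfected Vero 766 cells, plated at 1000 cells/well. Compounds were applied in an 11-point series. Wells without cells defined 100% inhibition.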

[15] = qHTS for inhibitors of Wild type Zika virus screened against the NCATS CANVASS Library (AID 1347396); conditions: Vero cells, Zika virus CPE, CellTiter-Glo, 72 h; series mostly up to 45.9 µM;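 note: ATP luminescence of surviving cells so rescue from viral cell killing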
How it was run: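 Protection against wild-type Zika cytopathic effect is measured in African green monkey Vero 766 cells exposed to an 11-point compound series. Surviving cells are quantified by CellTiter Glo luminescence after 72 h.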

[16] = Viability qHTS for inhibitors of the SERCaMP assay screened against the NCATS CANVASS Library (AID 1347400); conditions: SH-SY5Y SERCaMP cells viability, CellTiter-Glo, 48 h; series mostly up to 92.2 µM; note: nearly all actives have a fitted effect of over 70% in size
How it was run: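 Seed SH-SY5Y-GLuc SERCaMP MJH297 cells at 1000 per well, incubate 4 h, add compounds across an 11-point range, incubate 48 h at 37C, then add CellTiter-Glo and read luminescence.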

[17] = Redox Reaction Profiling qHTS: Assay Interference Panel against the NCATS CANVASS Library (AID 1347401); conditions: resazurin-DTT redox cycling, fluorescence, 15 min; series mostly up to 57.1 µM
How it was run: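 Quantitative HTS over an 11-point series was run in HEPES pH 7.3 with 50 mM NaCl, 200 uM DTT and 5 uM resazurin. Initial and 15-min resorufin fluorescence readings were taken.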

[18] = qHTS to identify inhibitors of the type 1 interferon - major histocompatibility complex class I in skeletal muscle: primary screen against the NCATS LOPAC collection (AID 1347405); conditions: iHSKM muscle cells, IFN-b-induced MHC-I HiBiT luminescence, 24 h; series mostly up to 45.9 µM;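 note: human myoblasts with HiBiT tag on endogenous HLA-B stimulated by IFN-beta; lytic HiBiT luminescence reporting HLA-B protein level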
How it was run: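 First, engineered myoblasts carrying HLA-B-HiBiT were seeded in medium lacking dexamethasone with 4 ng/ml IFN-beta. After 1 hr, compounds were pinned in (top 46 uM final, 7 points). After 24 hrs at 37 C, luminescence was measured following 10 min lysis.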

[19] = qHTS to identify inhibitors of the type 1 interferon - major histocompatibility complex class I in skeletal muscle: primary screen against the NCATS Pharmaceutical Collection (AID 1347407); conditions: human skeletal muscle cells, IFN-b-induced MHC-I HiBiT luminescence, 24 h; series mostly up to 45.9 µM;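 note: luminescence of HiBiT knocked into endogenous HLA-B as interferon-induced MHC class I level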
How it was run: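 Compounds […] were added to CRISPR-engineered HLA-B-HiBiT C25cl48 human myoblasts with 4.0 ng/ml IFN-beta. After 24 hrs at 37 C, cells were lysed and HiBiT luminescence measured.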

[20] = qHTS for inhibitors of adenylyl cyclases using a fission yeast platform: a pilot screen against the NCATS LOPAC library (AID 1347410); conditions: S. pombe CHP2027, fbp1-GFP fluorescence, 18 h, yeast expressing mammalian AC9 and human GNAS; series mostly up to 57.5 µM
How it was run: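 GFP from fbp1-GFP reporter, read by Acumen laser cytometry, indicates AC inhibition in fission yeast expressing AC9, GNAS and PDE4D2. Cells grown 18 h in the dark at 30C with compounds, final up to 57 uM.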

Measured: Potency

COc1ccc2[nH]cc(CCNC(C)=O)c2c1
not listed: [18] | [19] | [20]
inactive: all other assays above

O=C1N(c2ccccc2)c2ccccc2C1(Cc1ccncc1)Cc1ccncc1
inactive: [18] | [19] | [20]

Cc1cn([C@H]2C=C[C@@H](CO)O2)c(=O)[nH]c1=O
inactive: [18] | [19] | [20]

CC[N+](CC)(CC)CCOc1cccc(OCC[N+](CC)(CC)CC)c1OCC[N+](CC)(CC)CC
inactive: [18] | [19] | [20]

Clc1ccc2nsnc2c1NC1=NCCN1
inactive: [18] | [19] | [20]

NCCc1cnc[nH]1
inactive: [18] | [19] | [20]

Nc1nc2c(ncn2COC(CO)CO)c(=O)[nH]1
inactive: [18] | [19] | [20]

Nc1c2c(nc3ccccc13)CCCC2
inactive: [18] | [19] | [20]

COc1nc(C)nc(Cl)c1NC1=NCCN1
inactive: [18] | [19] | [20]

NC(=O)OCC(COC(N)=O)c1ccccc1
inactive: [18] | [19] | [20]

COc1ccc(C2CNC(=O)C2)cc1OC1CCCC1 (stereo not drawn)
inactive: [18] | [19] | [20]

O=C(CCCN1CCC(O)(c2ccc(Cl)cc2)CC1)c1ccc(F)cc1
inactive: [18] | [19] | [20]

CN1CCN2c3ccccc3Cc3ccccc3C2C1 (stereo not drawn)
inactive: [18] | [19] | [20]

Clc1ccc(C(c2ccccc2Cl)C(Cl)Cl)cc1 (stereo not drawn)
inactive: [18] | [19] | [20]

COc1ccccc1OCCNCC(O)COc1cccc2[nH]c3ccccc3c12 (stereo not drawn)
inactive: [18] | [19] | [20]

CCOC(=O)c1ncn2c1CN(C)C(=O)c1cc(F)ccc1-2
inactive: [18] | [19] | [20]

Nc1nnc(-c2cccc(Cl)c2Cl)c(N)n1
inactive: [18] | [19] | [20]

OCCN(CCO)c1nc(N2CCCCC2)c2nc(N(CCO)CCO)nc(N3CCCCC3)c2n1
inactive: [18] | [19] | [20]

CC1COc2c(N3CCN(C)CC3)c(F)cc3c(=O)c(C(=O)O)cn1c23 (stereo not drawn)
inactive: [18] | [19] | [20]

COc1cc2nc(N(C)CCCNC(=O)C3CCCO3)nc(N)c2cc1OC (stereo not drawn)
inactive: [18] | [19] | [20]

CC(C(=O)O)c1cccc(C(=O)c2ccccc2)c1 (stereo not drawn)
inactive: [18] | [19] | [20]

CC(C)NCC(O)COc1ccc(CCOCC2CC2)cc1 (stereo not drawn)
inactive: [18] | [19] | [20]

COc1ccccc1N1CCN(CC(O)COc2cccc3ccccc23)CC1 (stereo not drawn)
inactive: [18] | [19] | [20]

C[C@H]1c2cccc(O)c2C(O)=C2C(=O)[C@]3(O)C(O)=C(C(N)=O)C(=O)[C@@H](N(C)C)[C@@H]3[C@@H](O)[C@@H]21
inactive: [18] | [19] | [20]

CCCNCC(O)COc1ccccc1C(=O)CCc1ccccc1 (stereo not drawn)
inactive: [18] | [19] | [20]

Cc1ccc(-c2cc(C(F)(F)F)nn2-c2ccc(S(N)(=O)=O)cc2)cc1
inactive: [18] | [19] | [20]

CN1C(C(=O)Nc2ccccn2)=C(O)c2ccccc2S1(=O)=O
inactive: [18] | [19] | [20]

CC(C)NCC(O)c1ccc(O)c(O)c1 (stereo not drawn)
inactive: [18] | [19] | [20]

CN1CCN(CCCN2c3ccccc3Sc3ccc(Cl)cc32)CC1
inactive: [18] | [19] | [20]

Cc1ccc(C(=O)Nc2ccc(S(=O)(=O)O)c3cc(S(=O)(=O)O)cc(S(=O)(=O)O)c23)cc1NC(=O)c1cccc(NC(=O)Nc2cccc(C(=O)Nc3cc(C(=O)Nc4ccc(S(=O)(=O)O)c5cc(S(=O)(=O)O)cc(S(=O)(=O)O)c45)ccc3C)c2)c1
inactive: [18] | [19] | [20]

CN(C)c1nc(N(C)C)nc(N(C)C)n1
inactive: [18] | [19] | [20]

CCc1cccc2c3c([nH]c12)C(CC)(CC(=O)O)OCC3 (stereo not drawn)
inactive: [18] | [19] | [20]

Cc1cc(C(C)(C)C)cc(C)c1CC1=NCCN1
inactive: [18] | [19] | [20]
